Records with an inconclusive call do not appear. Calls of active or inactive are those of the source. The call rests on the fitted dose curve; in most records, active means well fitted curve in the direction sought with a large enough effect; inconclusive means small, poorly fitted or top-dose-only effect, or another doubt; inactive means no such curve, though single readings can be large; an effect the other way counts as inactive or inconclusive.
Key:
[1] = Quantitative highthroughput screen to assess conditional lethalithy of NOMO1 cells grown in RPMI1640 with untreated serum (RPMI+s) (AID 1963876); further: nearly all actives have a fitted effect of over 35% in size;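 on viability: 100% = DMSO wells and 0% = empty wells without cells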
Procedure, shortened: (§1)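 Each medium arm—HPLM with 10% dialyzed FBS, or RPMI1640 with 5 mM glucose and 10% untreated or dialyzed FBS—was screened against an 11-point, 3-fold compound titration for 48 h at 37 °C, with CellTiter-Glo luminescence as endpoint.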

[2] = Quantitative highthroughput screen to assess conditional lethalithy of NOMO1 cells grown in RPMI1640 with dialyzed fetal bovine serum (RPMI+ds) (AID 1963877); further: nearly all actives have a fitted effect of over 30% in size;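 on viability: series mostly up to about 46 µM; 100% = DMSO control wells and 0% = empty wells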
Procedure, shortened: as §1

[3] = Quantitative highthroughput screen to assess conditional lethalithy of P12 Ichikawa cells grown in Human Plasma-Like Medium with dialyzed fetal bovine serum (HPLM+ds) (AID 1963879); settings: Potency: viability; further: nearly all actives have a fitted effect of over 35% in size; on viability: series mostly up to about 46 µM
Procedure, shortened: as §1

[4] = Quantitative highthroughput screen to assess conditional lethalithy of P12 Ichikawa cells grown in RPMI1640 with dialyzed fetal bovine serum (RPMI+ds) (AID 1963880); settings: Potency: P12-Ichikawa viability; further: nearly all actives have a fitted effect of over 35% in size;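 on viability: 100% = DMSO wells and 0% = empty wells on each plate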
Procedure, shortened: as §1

[5] = Quantitative highthroughput screen to assess conditional lethalithy of P12 Ichikawa cells grown in RPMI1640 with untreated serum (RPMI+s) (AID 1963881); settings: Potency: viability; further: nearly all actives have a fitted effect of over 35% in size;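 on viability: series mostly up to about 46 µM; 100% = DMSO wells and 0% = empty wells without cells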
Procedure, shortened: as §1

[6] = Quantitative highthroughput screen to assess conditional lethalithy of SEM cells grown in Human Plasma-Like Medium with dialyzed fetal bovine serum (HPLM+ds) (AID 1963882); further: nearly all actives have a fitted effect of over 35% in size; on viability: series mostly up to about 46 µM
Procedure, shortened: as §1

[7] = Quantitative highthroughput screen to assess conditional lethalithy of SEM cells grown in RPMI1640 with unreated serum (RPMI+s) (AID 1963883); further: nearly all actives have a fitted effect of over 35% in size;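 on viability: 100% = DMSO wells and 0% = empty wells without cells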
Procedure, shortened: as §1

[8] = Quantitative highthroughput screen to assess conditional lethalithy of SEM cells grown in RPMI1640 with dialyzed fetal bovine serum (RPMI+ds) (AID 1963884); further: nearly all actives have a fitted effect of over 35% in size;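 on viability: series mostly up to about 46 µM; 100% = DMSO control wells and 0% = empty wells without cells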
Procedure, shortened: as §1

[9] = Quantitative highthroughput screen to assess conditional lethalithy of NOMO1 cells grown in Human Plasma-Like Medium with dialyzed fetal bovine serum (HPLM+ds) (AID 1963878); further: nearly all actives have a fitted effect of over 35% in size
Procedure, shortened: as §1

[10] = Cellular viability qHTS for adrenocortical cancer (ACC) cell line SW-13 (AID 1963989); settings: SW-13 ACC cells viability, CellTiter-Glo, 48 h; activity (max response): hits give low values; further: nearly all actives have a fitted effect of over 65% in size;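 on activity (max response): cells grown in serum-free medium with ITS supplement; on the % scale 0 is the no-effect control and ±100 the full control effect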
Procedure, shortened: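 IC50 and maximal-response values come from four-parameter logistic fits of titration data. SW-13 cells in serum-free medium received compounds (up to 46 uM final) for 48 h before CellTiter-Glo luminescence.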

[11] = Cellular viability qHTS for adrenocortical cancer (ACC) cell line NCI-H295R (AID 1963990); further: nearly all actives have a fitted effect of over 60% in size
Procedure, shortened: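 Adrenocortical carcinoma cells, suspended at 300 000 cells/mL in serum-free DMEM plus ITS, rested overnight before pin transfer of compound. After two days' incubation, ATP-dependent luminescence was recorded and curve-fitted.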
Potency means the concentration at half of the fitted maximal effect.

Nc1ccn([C@@H]2O[C@H](CO)[C@H](O)C2(F)F)c(=O)n1
active: Potency [1] 0.0833 µM | Potency [2] 0.0833 µM | Potency [3] 0.0833 µM | Potency [4] 0.0526 µM | Potency [5] 0.0743 µM | Potency [6] 0.0118 µM | Potency [7] 0.0166 µM | Potency [8] 0.0059 µM

Nc1ncn([C@@H]2O[C@H](CO)[C@@H](O)[C@@H]2O)c(=O)n1
active: Potency [1] 16.6 µM | Potency [2] 7.43 µM | Potency [9] 16.6 µM | Potency [6] 9.35 µM | Potency [7] 10.5 µM | Potency [8] 4.69 µM

COC1=C(OC)C(=O)C(CC=C(C)CCC=C(C)CCC=C(C)CCC=C(C)CCC=C(C)CCC=C(C)CCC=C(C)CCC=C(C)CCC=C(C)CCC=C(C)C)=C(C)C1=O
inactive: Potency [1] | Potency [2] | Potency [5] | Potency [6] | Potency [7]

COc1ccc(-c2c(-c3ccc(O)cc3O)n[nH]c2C)cc1
active: Potency [7] 19.1 µM
inactive: Potency [1] | Potency [2] | Potency [4] | activity (max response) [10] -14.3% | Potency [11]

COc1ccc(-c2oc3c(CC=C(C)C)c(OC4O[C@H](CO)[C@@H](O)[C@H](O)[C@@H]4O)cc(O)c3c(=O)c2OC2O[C@@H](C)[C@H](O)[C@@H](O)[C@@H]2O)cc1 (stereo not given in full)
inactive: Potency [1] | Potency [2] | Potency [4]
active: Potency [6] 18.7 µM | Potency [7] 13.2 µM | Potency [8] 18.7 µM

O=C(c1ccc(C=Cc2n[nH]c3ccccc23)cc1)N1CCNCC1
active: Potency [1] 0.469 µM | Potency [2] 0.935 µM | Potency [3] 0.935 µM | Potency [5] 0.935 µM | Potency [7] 0.166 µM

CCCCCOC(=O)Nc1nc(=O)n([C@@H]2O[C@H](C)[C@@H](O)C2O)cc1F (stereo not given in full)
inactive: Potency [1] | Potency [2] | Potency [3] | Potency [5] | Potency [6] | Potency [8]

CC(=O)[C@H]1CC[C@H]2[C@@H]3CCC4=CC(=O)CC[C@]4(C)[C@H]3CC[C@]12C
inactive: Potency [1] | Potency [2] | Potency [3] | Potency [4] | Potency [6] | Potency [7]

O=c1[nH]c(=O)n([C@H]2C[C@@H](O)[C@@H](CO)O2)cc1C=CBr
inactive: Potency [1] | Potency [2] | Potency [4] | Potency [5] | Potency [7]

CC(C(C)N1CC(=O)NC(=O)C1)N1CC(=O)NC(=O)C1 (stereo not given)
inactive: Potency [1] | Potency [2] | activity (max response) [10] 12.5% | Potency [11]
active: Potency [3] 13.2 µM | Potency [5] 1.66 µM

CN(N=O)C(=O)N[C@H]1C(O)OC(CO)[C@@H](O)[C@H]1O (stereo not given in full)
inactive: Potency [1] | Potency [2] | Potency [4] | Potency [5]

CC[C@H](CO)Nc1nc(NCc2ccccc2)c2ncn(C(C)C)c2n1
inactive: Potency [1] | Potency [2] | Potency [4] | Potency [6]
active: Potency [11] 31.6 µM

CC(=O)O[C@]1(C(C)=O)CC[C@@H]2[C@@H]3C[C@H](C)C4=CC(=O)CC[C@]4(C)[C@H]3CC[C@@]21C
inactive: Potency [1] | Potency [2] | Potency [3] | Potency [4] | Potency [6] | Potency [7] | Potency [8]

COc1ccc(-c2coc3cc(O)cc(O)c3c2=O)cc1
active: Potency [10] 31.6 µM | Potency [11] 28.2 µM
inactive: Potency [1] | Potency [2] | Potency [4] | Potency [5] | Potency [8]

NCc1c[nH]c(=S)n1[C@H]1CCc2c(F)cc(F)cc2C1
inactive: Potency [1] | Potency [2] | Potency [3] | activity (max response) [10] -7.85% | Potency [11]

N#Cc1ccc(NC(=O)Nc2ccccc2Br)c2n[nH]nc12
inactive: Potency [1] | Potency [2] | Potency [4] | Potency [5] | Potency [6] | Potency [7] | Potency [8] | activity (max response) [10] -2.82% | Potency [11]

OCCn1cc(-c2cnc3nnn(Cc4ccc5ncccc5c4)c3n2)cn1
inactive: Potency [1] | Potency [2] | Potency [4] | Potency [5] | activity (max response) [10] -4.78% | Potency [11]

CC[C@H](NC(=O)[C@H](C)NC)C(=O)N1C[C@@H](O)C[C@H]1Cc1c(-c2[nH]c3cc(F)ccc3c2C[C@H]2C[C@H](O)CN2C(=O)[C@H](CC)NC(=O)[C@H](C)NC)[nH]c2cc(F)ccc12
active: Potency [1] 0.935 µM | Potency [2] 2.35 µM | Potency [3] 2.96 µM | Potency [5] 3.32 µM
inactive: Potency [6]

COc1ccc(CCC(=O)Nc2nc3ccc(Cl)cc3s2)cc1OC
inactive: Potency [1] | Potency [2] | Potency [3] | Potency [5] | Potency [6] | Potency [7] | Potency [8] | activity (max response) [10] -11.7%

C1=CCOCc2cc(ccc2OCCN2CCCC2)Nc2nccc(n2)-c2cccc(c2)OCC1
active: Potency [1] 7.43 µM | Potency [2] 6.62 µM | Potency [3] 10.5 µM | Potency [5] 13.2 µM | Potency [6] 3.32 µM | Potency [7] 4.18 µM | Potency [8] 4.18 µM

COC1CCC(C(=O)c2ccc3nc4c(cc3c2)CCCO4)CC1 (stereo not given)
inactive: Potency [1] | Potency [3] | Potency [5] | Potency [6] | activity (max response) [10] 3.89% | Potency [11]
active: Potency [2] 18.7 µM | Potency [8] 3.32 µM

Cc1ccc([C@@H]2O[C@H](CO)[C@@H](O)[C@H](O)[C@@H]2O)cc1Cc1ccc(-c2ccc(F)cc2)s1
inactive: Potency [1] | Potency [2] | Potency [6]

CC(=O)NCCC(=O)N[C@@H](CCC(N)=O)C(=O)N[C@@H](CO)C(=O)N[C@@H](CCC(N)=O)C(=O)N[C@@H](CCC(N)=O)C(=O)N[C@H](C(=O)N[C@@H](Cc1ccccc1)C(=O)N[C@]1(C)CCCCCCC=CCCC[C@@](C)(C(=O)N[C@@H](CCC(N)=O)C(=O)N[C@@H](CC(N)=O)C(N)=O)NC(=O)[C@H](CC(C)C)NC(=O)[C@H](CC(C)C)NC(=O)[C@@H](CCCNC(=N)N)NC(=O)[C@H](Cc2c[nH]c3ccccc23)NC(=O)[C@H](CC(C)C)NC(=O)[C@H](CC(N)=O)NC1=O)[C@H](C)O
active: Potency [7] 0.833 µM | Potency [8] 2.64 µM | Potency [10] 28.2 µM
inactive: Potency [1] | Potency [2] | Potency [4] | Potency [5]
